# Substitutions are numbered along the chain they refer to.
# How the values were obtained:
# Test in all cases: PBM; 200 nM protein, PBS
# Conditions in all cases: dsDNA, one strand shown
# [1] = target: T1, NKX2-4 (Homo sapiens, UniProt Q9H2Z4 175-261, P217L)
# T1 sequence: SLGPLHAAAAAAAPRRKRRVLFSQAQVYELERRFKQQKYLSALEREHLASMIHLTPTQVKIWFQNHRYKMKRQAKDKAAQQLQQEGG
# [2] = target: T2, NKX2-4 (Homo sapiens, UniProt Q9H2Z4 175-261, T231S)
# T2 sequence: T1 sequence with L43P, T57S
# [3] = target: T3, NKX2-4 (Homo sapiens, UniProt Q9H2Z4 175-261)
# T3 sequence: T1 sequence with L43P
# [4] = target: T4, NKX2-4 (Homo sapiens, UniProt Q9H2Z4 175-261, R246Q)
# T4 sequence: T1 sequence with L43P, R72Q
# [5] = target: PROP1 (Homo sapiens, UniProt O75360 56-141)
# Chain of PROP1 (Homo sapiens, UniProt O75360 56-141) (O75360 56-141): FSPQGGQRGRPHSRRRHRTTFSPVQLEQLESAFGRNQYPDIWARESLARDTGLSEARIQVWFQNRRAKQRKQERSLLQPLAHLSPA
# [6] = target: PROP1 (Homo sapiens, UniProt O75360 56-141, R99H)
# Chain of PROP1 (Homo sapiens, UniProt O75360 56-141, R99H) (O75360 56-141 R99H): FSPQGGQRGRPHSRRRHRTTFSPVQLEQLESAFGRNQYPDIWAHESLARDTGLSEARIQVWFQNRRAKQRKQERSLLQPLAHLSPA
# [7] = target: PROP1 (Homo sapiens, UniProt O75360 56-141, F88S)
# Chain of PROP1 (Homo sapiens, UniProt O75360 56-141, F88S) (O75360 56-141 F88S): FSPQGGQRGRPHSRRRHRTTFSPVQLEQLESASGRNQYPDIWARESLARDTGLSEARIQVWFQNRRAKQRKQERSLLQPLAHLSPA
# [8] = target: VAX1 (Homo sapiens, UniProt Q5SQQ9 86-172)
# Chain of VAX1 (Homo sapiens, UniProt Q5SQQ9 86-172) (Q5SQQ9 86-172): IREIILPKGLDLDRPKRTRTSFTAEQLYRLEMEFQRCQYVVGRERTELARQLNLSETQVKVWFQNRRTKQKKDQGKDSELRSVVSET
# [9] = target: VAX1 (Homo sapiens, UniProt Q5SQQ9 86-172, T142I)
# Chain of VAX1 (Homo sapiens, UniProt Q5SQQ9 86-172, T142I) (Q5SQQ9 86-172 T142I): as the sequence (Q5SQQ9 86-172) above, with T57I counted along it
# [10] = target: VAX1 (Homo sapiens, UniProt Q5SQQ9 86-172, K157R)
# Chain of VAX1 (Homo sapiens, UniProt Q5SQQ9 86-172, K157R) (Q5SQQ9 86-172 K157R): as the sequence (Q5SQQ9 86-172) above, with K72R counted along it
# [11] = target: T5, NKX2-6 (Homo sapiens, UniProt A6NCS4 118-204, F151L)
# T5 sequence: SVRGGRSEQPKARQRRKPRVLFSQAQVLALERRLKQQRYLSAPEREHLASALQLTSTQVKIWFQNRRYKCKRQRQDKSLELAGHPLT
# [12] = target: T6, NKX2-6 (Homo sapiens, UniProt A6NCS4 118-204, R150C)
# T6 sequence: T5 sequence with R33C, L34F
# [13] = target: T7, NKX2-6 (Homo sapiens, UniProt A6NCS4 118-204)
# T7 sequence: T5 sequence with L34F
# [14] = target: NKX3-2 (Homo sapiens, UniProt P78367 192-278, P234S)
# Chain of NKX3-2 (Homo sapiens, UniProt P78367 192-278, P234S) (P78367 192-278 P234S): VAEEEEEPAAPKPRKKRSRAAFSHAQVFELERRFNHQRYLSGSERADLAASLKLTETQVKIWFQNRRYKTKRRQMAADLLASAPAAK
# [15] = target: NKX3-2 (Homo sapiens, UniProt P78367 192-278)
# Chain of NKX3-2 (Homo sapiens, UniProt P78367 192-278) (P78367 192-278): as the sequence (P78367 192-278 P234S) above, with S43P counted along it
# [16] = target: ALX1 (Homo sapiens, UniProt Q15699 118-204)
# Chain of ALX1 (Q15699 118-204): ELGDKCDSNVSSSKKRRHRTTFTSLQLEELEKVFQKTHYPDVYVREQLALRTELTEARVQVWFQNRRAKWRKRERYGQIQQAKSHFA
sequence,measurement,setting,value
CCCGGTGC,binding signal,[1],"9.16 upbm affinity estimate (log intensity, higher = more binding, comparable within an allelic series)"
same,binding signal,[2],"9.15 upbm affinity estimate (log intensity, higher = more binding, comparable within an allelic series)"
same,binding signal,[3],"9.25 upbm affinity estimate (log intensity, higher = more binding, comparable within an allelic series)"
same,binding signal,[4],"9.25 upbm affinity estimate (log intensity, higher = more binding, comparable within an allelic series)"
same,binding signal,[5],"6.92 upbm affinity estimate (log intensity, higher = more binding, comparable within an allelic series)"
same,binding signal,[6],"6.73 upbm affinity estimate (log intensity, higher = more binding, comparable within an allelic series)"
same,binding signal,[7],"6.51 upbm affinity estimate (log intensity, higher = more binding, comparable within an allelic series)"
CGGTTCCA,binding signal,[1],"9.98 upbm affinity estimate (log intensity, higher = more binding, comparable within an allelic series)"
same,binding signal,[2],"9.95 upbm affinity estimate (log intensity, higher = more binding, comparable within an allelic series)"
same,binding signal,[3],"9.92 upbm affinity estimate (log intensity, higher = more binding, comparable within an allelic series)"
same,binding signal,[4],"10 upbm affinity estimate (log intensity, higher = more binding, comparable within an allelic series)"
CCCGGCAG,binding signal,[1],"9.62 upbm affinity estimate (log intensity, higher = more binding, comparable within an allelic series)"
same,binding signal,[2],"9.52 upbm affinity estimate (log intensity, higher = more binding, comparable within an allelic series)"
same,binding signal,[3],"9.63 upbm affinity estimate (log intensity, higher = more binding, comparable within an allelic series)"
same,binding signal,[4],"9.61 upbm affinity estimate (log intensity, higher = more binding, comparable within an allelic series)"
same,binding signal,[8],"7.23 upbm affinity estimate (log intensity, higher = more binding, comparable within an allelic series)"
same,binding signal,[9],"7.18 upbm affinity estimate (log intensity, higher = more binding, comparable within an allelic series)"
same,binding signal,[10],"7.28 upbm affinity estimate (log intensity, higher = more binding, comparable within an allelic series)"
CTTCTCAA,binding signal,[1],"11.7 upbm affinity estimate (log intensity, higher = more binding, comparable within an allelic series)"
same,binding signal,[2],"11.9 upbm affinity estimate (log intensity, higher = more binding, comparable within an allelic series)"
same,binding signal,[3],"11.5 upbm affinity estimate (log intensity, higher = more binding, comparable within an allelic series)"
same,binding signal,[4],"11.9 upbm affinity estimate (log intensity, higher = more binding, comparable within an allelic series)"
CCACTCCA,binding signal,[1],"12.5 upbm affinity estimate (log intensity, higher = more binding, comparable within an allelic series)"
same,binding signal,[2],"12.8 upbm affinity estimate (log intensity, higher = more binding, comparable within an allelic series)"
same,binding signal,[3],"12.3 upbm affinity estimate (log intensity, higher = more binding, comparable within an allelic series)"
same,binding signal,[4],"12.9 upbm affinity estimate (log intensity, higher = more binding, comparable within an allelic series)"
AGTATCTC,binding signal,[1],"11.5 upbm affinity estimate (log intensity, higher = more binding, comparable within an allelic series)"
same,binding signal,[3],"11.4 upbm affinity estimate (log intensity, higher = more binding, comparable within an allelic series)"
same,binding signal,[4],"11.6 upbm affinity estimate (log intensity, higher = more binding, comparable within an allelic series)"
CACTTCAC,binding signal,[1],"12.5 upbm affinity estimate (log intensity, higher = more binding, comparable within an allelic series)"
same,binding signal,[2],"12.8 upbm affinity estimate (log intensity, higher = more binding, comparable within an allelic series)"
same,binding signal,[3],"12.3 upbm affinity estimate (log intensity, higher = more binding, comparable within an allelic series)"
same,binding signal,[4],"12.9 upbm affinity estimate (log intensity, higher = more binding, comparable within an allelic series)"
same,binding signal,[11],"10.7 upbm affinity estimate (log intensity, higher = more binding, comparable within an allelic series)"
AAGTGGAA,binding signal,[1],"12.4 upbm affinity estimate (log intensity, higher = more binding, comparable within an allelic series)"
same,binding signal,[12],"11.6 upbm affinity estimate (log intensity, higher = more binding, comparable within an allelic series)"
same,binding signal,[13],"13.3 upbm affinity estimate (log intensity, higher = more binding, comparable within an allelic series)"
same,binding signal,[4],"12.9 upbm affinity estimate (log intensity, higher = more binding, comparable within an allelic series)"
same,binding signal,[11],"10.6 upbm affinity estimate (log intensity, higher = more binding, comparable within an allelic series)"
GTGGCCAC,binding signal,[1],"10.2 upbm affinity estimate (log intensity, higher = more binding, comparable within an allelic series)"
same,binding signal,[2],"10.2 upbm affinity estimate (log intensity, higher = more binding, comparable within an allelic series)"
same,binding signal,[3],"10.2 upbm affinity estimate (log intensity, higher = more binding, comparable within an allelic series)"
same,binding signal,[4],"10.3 upbm affinity estimate (log intensity, higher = more binding, comparable within an allelic series)"
CACTCTTA,binding signal,[1],"12.3 upbm affinity estimate (log intensity, higher = more binding, comparable within an allelic series)"
same,binding signal,[2],"12.7 upbm affinity estimate (log intensity, higher = more binding, comparable within an allelic series)"
same,binding signal,[3],"12.3 upbm affinity estimate (log intensity, higher = more binding, comparable within an allelic series)"
same,binding signal,[4],"12.8 upbm affinity estimate (log intensity, higher = more binding, comparable within an allelic series)"
same,binding signal,[14],"12.5 upbm affinity estimate (log intensity, higher = more binding, comparable within an allelic series)"
same,binding signal,[15],"12.6 upbm affinity estimate (log intensity, higher = more binding, comparable within an allelic series)"
CGGTCGAC,binding signal,[1],"9.4 upbm affinity estimate (log intensity, higher = more binding, comparable within an allelic series)"
same,binding signal,[2],"9.24 upbm affinity estimate (log intensity, higher = more binding, comparable within an allelic series)"
same,binding signal,[3],"9.3 upbm affinity estimate (log intensity, higher = more binding, comparable within an allelic series)"
same,binding signal,[4],"9.39 upbm affinity estimate (log intensity, higher = more binding, comparable within an allelic series)"
same,binding signal,[8],"7.17 upbm affinity estimate (log intensity, higher = more binding, comparable within an allelic series)"
same,binding signal,[9],"7.28 upbm affinity estimate (log intensity, higher = more binding, comparable within an allelic series)"
same,binding signal,[10],"7.34 upbm affinity estimate (log intensity, higher = more binding, comparable within an allelic series)"
ATCGTGCC,binding signal,[1],"9.86 upbm affinity estimate (log intensity, higher = more binding, comparable within an allelic series)"
same,binding signal,[2],"9.92 upbm affinity estimate (log intensity, higher = more binding, comparable within an allelic series)"
same,binding signal,[3],"9.97 upbm affinity estimate (log intensity, higher = more binding, comparable within an allelic series)"
same,binding signal,[4],"9.95 upbm affinity estimate (log intensity, higher = more binding, comparable within an allelic series)"
CACTCGAG,binding signal,[1],"12.4 upbm affinity estimate (log intensity, higher = more binding, comparable within an allelic series)"
same,binding signal,[2],"12.8 upbm affinity estimate (log intensity, higher = more binding, comparable within an allelic series)"
same,binding signal,[3],"12.4 upbm affinity estimate (log intensity, higher = more binding, comparable within an allelic series)"
same,binding signal,[4],"13 upbm affinity estimate (log intensity, higher = more binding, comparable within an allelic series)"
ACTCTTAA,binding signal,[1],"12.4 upbm affinity estimate (log intensity, higher = more binding, comparable within an allelic series)"
same,binding signal,[16],"8.51 upbm affinity estimate (log intensity, higher = more binding, comparable within an allelic series)"
CCTGGAGC,binding signal,[1],"9.98 upbm affinity estimate (log intensity, higher = more binding, comparable within an allelic series)"
same,binding signal,[2],"9.95 upbm affinity estimate (log intensity, higher = more binding, comparable within an allelic series)"
same,binding signal,[3],"9.96 upbm affinity estimate (log intensity, higher = more binding, comparable within an allelic series)"
same,binding signal,[4],"9.94 upbm affinity estimate (log intensity, higher = more binding, comparable within an allelic series)"
CGTTGTCC,binding signal,[1],"9.74 upbm affinity estimate (log intensity, higher = more binding, comparable within an allelic series)"
same,binding signal,[2],"9.8 upbm affinity estimate (log intensity, higher = more binding, comparable within an allelic series)"
same,binding signal,[3],"9.79 upbm affinity estimate (log intensity, higher = more binding, comparable within an allelic series)"
same,binding signal,[4],"9.81 upbm affinity estimate (log intensity, higher = more binding, comparable within an allelic series)"
ACCACTCA,binding signal,[1],"12.4 upbm affinity estimate (log intensity, higher = more binding, comparable within an allelic series)"
same,binding signal,[2],"12.8 upbm affinity estimate (log intensity, higher = more binding, comparable within an allelic series)"
same,binding signal,[3],"12.3 upbm affinity estimate (log intensity, higher = more binding, comparable within an allelic series)"
same,binding signal,[4],"12.8 upbm affinity estimate (log intensity, higher = more binding, comparable within an allelic series)"
same,binding signal,[14],"12.5 upbm affinity estimate (log intensity, higher = more binding, comparable within an allelic series)"
same,binding signal,[15],"12.6 upbm affinity estimate (log intensity, higher = more binding, comparable within an allelic series)"
ATCCGGTG,binding signal,[1],"9.47 upbm affinity estimate (log intensity, higher = more binding, comparable within an allelic series)"
same,binding signal,[2],"9.42 upbm affinity estimate (log intensity, higher = more binding, comparable within an allelic series)"
same,binding signal,[3],"9.41 upbm affinity estimate (log intensity, higher = more binding, comparable within an allelic series)"
same,binding signal,[4],"9.45 upbm affinity estimate (log intensity, higher = more binding, comparable within an allelic series)"
ACGGCGCC,binding signal,[1],"9.61 upbm affinity estimate (log intensity, higher = more binding, comparable within an allelic series)"
same,binding signal,[2],"9.62 upbm affinity estimate (log intensity, higher = more binding, comparable within an allelic series)"
same,binding signal,[3],"9.59 upbm affinity estimate (log intensity, higher = more binding, comparable within an allelic series)"
same,binding signal,[4],"9.67 upbm affinity estimate (log intensity, higher = more binding, comparable within an allelic series)"
CACTCAAA,binding signal,[1],"12.4 upbm affinity estimate (log intensity, higher = more binding, comparable within an allelic series)"
same,binding signal,[14],"12.3 upbm affinity estimate (log intensity, higher = more binding, comparable within an allelic series)"
same,binding signal,[15],"12.3 upbm affinity estimate (log intensity, higher = more binding, comparable within an allelic series)"
CTGAAAAG,binding signal,[1],"11 upbm affinity estimate (log intensity, higher = more binding, comparable within an allelic series)"
same,binding signal,[3],"10.8 upbm affinity estimate (log intensity, higher = more binding, comparable within an allelic series)"
same,binding signal,[4],"11.1 upbm affinity estimate (log intensity, higher = more binding, comparable within an allelic series)"
CCGGTAAC,binding signal,[1],"9.94 upbm affinity estimate (log intensity, higher = more binding, comparable within an allelic series)"
same,binding signal,[2],"9.84 upbm affinity estimate (log intensity, higher = more binding, comparable within an allelic series)"
same,binding signal,[3],"9.9 upbm affinity estimate (log intensity, higher = more binding, comparable within an allelic series)"
same,binding signal,[4],"9.93 upbm affinity estimate (log intensity, higher = more binding, comparable within an allelic series)"

# From publication PMC11006913
